Screens (PubChem BioAssay)
A selection: hits, their analogues and other compounds. The true share with any hit is near 1.8%.
NPR1 activator – GC-A (human) enzyme activation; activation, % at 10 µM; 370,000 tested, 0.14% active; HEK293 GC-A cells, cGMP TR-FRET, EC30 ANP; 0% at EC30 ANP, 100% saturating ANP; in the data active = activation above about 40%
HTR2A ag – activates the mouse 5-HT2A serotonin receptor. P35363. CHO-K1 mHTR2A beta-arrestin complementation, luminescence; percent of 30 µM serotonin response. activation, % at 7.6 µM. 360,000 tested, 0.66% active. AID 624169;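 active = activation above a run cutoff, the mean activation of all tested compounds plus 3 SD, cut at about 14% in these data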
MsrA inhibitor – bovine MsrA inhibition. purified bovine MsrA, absorbance read-out. inhibition, % at 15.5 µM. 360,000 tested, 0.75% active. AID 651718; in the data active = inhibition above about 4.5%
bovine MsrA act – activators of bovine methionine sulfoxide reductase A; 360,000 tested, 0.3% active; purified bovine MsrA, absorbance read-out; AID 602163; activation, % at 10.6 µM; in the data active = activation above about 7.5%
GC-B act – GC-B (human) receptor activation; P20594; HEK293-GC-B cells, CNP EC30, cGMP TR-FRET; 0% at EC30 CNP, 100% saturating CNP; activation, % at 10 µM; 370,000 tested, 0.11% active; AID 1920062;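 active = activation at 10 µM reaching about 35% in either raw or pattern-adjusted values, limit read from the data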
A number is an active result; i = inactive; nt = no result shown.

SMILES	NPR1 activator	HTR2A ag	MsrA inhibitor	bovine MsrA act	GC-B act
COc1ccccc1-c1cc(C(F)(F)F)n2ncc(S(=O)(=O)c3ccccc3)c2n1	i	i	9.4	i	i
O=[N+]([O-])c1nn(-c2ccc(Cl)cc2)n(O)c1=NCc1ccccc1Cl	42.6	i	i	i	i
Cc1cnc(NC(=O)C2CC(=O)N(c3cccc(Cl)c3)C2)s1 (stereo not given)	i	i	i	i	37.1
N=C(N)N=Nc1c(O)[nH]c2ccc(Br)cc12	i	i	4.6	i	i
Clc1ccc([C@H]2OC[C@@]3(CNCc4ccc5c(c4)OCO5)CS[C@H](c4ccc(Cl)cc4)N23)cc1	i	nt	nt	nt	i
CCCn1cnc2c(=S)nc(N)[nH]c21	43.1	i	i	i	44.2
COc1cccc(-c2nnc(SCc3cc(C)ccc3C)n2Cc2ccco2)c1	i	nt	nt	nt	i
C#CCNC(=O)C[C@H]1C[C@@]2(C(=O)OC)C(=C[C@H](C3CCCC3)O[C@@H]2C)N(CCCCCCCC)C1=O	i	nt	i	nt	i
CCOC(=O)N1CCN(C(=O)C2CCN(C(=O)c3ccccc3C)CC2)CC1	41	i	i	i	i
CCN(C(=O)COC(=O)c1ccc(Sc2ncn[nH]2)c([N+](=O)[O-])c1)c1ccccc1C	i	nt	nt	nt	i
COC1=C[C@H](C(=O)N[C@H]2CCCC[C@@H]2NC(C)=O)[C@H](C)[C@@H](c2ccccc2)CC1=O	i	nt	nt	nt	i
CN(C)CCNC(=O)c1ccc(COc2ccc(Cl)cc2Cl)cc1	47	i	i	i	i
CN(C)C(=O)COC(=O)c1ccccc1Nc1ccc(SC(F)F)cc1	42	i	i	i	i
CCOC(=O)C(C)N1N=C(/C=C/c2ccc(OC)cc2)CCC1=O (stereo not given)	i	i	6.1	i	i
Cc1[nH]c2ccccc2c1C(=O)C(=O)NCCCc1ccccc1	i	i	i	i	i
COc1ccc(N2CCN(C(=O)C3Cc4ccccc4CN3C(=O)c3ccccc3)CC2)cc1 (stereo not given)	i	i	i	i	i
COc1cc(C(=O)NCCC(c2ccccc2)c2ccccc2)cc(OC)c1OC	i	i	i	i	118.4
CC1C/C(=C\c2cccnc2)C(=O)/C(=C/c2cccnc2)C1 (stereo not given)	i	i	5.2	i	i
O=C1OCCC1Sc1nnnn1-c1ccc(Cl)cc1 (stereo not given)	65.2	i	i	i	i
CC(=O)Nc1ccc(C(=O)OCC(=O)NCc2cccs2)cc1	i	i	i	i	68.0
O=C1NC(Cc2ccc(O)cc2)c2nc3cc(F)c(F)cc3c(=O)n2-c2cc3ccccc3cc21 (stereo not given)	i	i	i	i	38
Cc1cc(C(=O)Nc2nnc(-c3ccccc3)s2)no1	i	i	4.6	i	i
CC(NC(=O)COC(=O)c1ccc2c(=O)n3c(nc2c1)CCCCC3)c1ccc(F)cc1 (stereo not given)	i	i	i	i	i
O=C(Nc1nc2c(F)cc(F)cc2s1)C1CCN(C(=O)c2ccc(F)cc2)CC1	68	i	i	i	i
CC1(C)CC(=O)C(C(=O)c2ccccc2)C(=O)C1Cl (stereo not given)	i	i	i	i	i
SMILES	NPR1 activator	HTR2A ag	MsrA inhibitor	bovine MsrA act	GC-B act
CC(=O)OCCN1C(=O)c2ccc(-c3nc4ccccc4c(=O)o3)cc2C1=O	47	i	i	i	i
CC1(C)Cc2c(c(-c3ccco3)nc3sc4c(NCCN5CCOCC5)ncnc4c23)CO1	i	i	i	i	i
CCOc1ccc(CCNC(=O)c2cccc(NC3=NC4CS(=O)(=O)CC4S3)c2)cc1OCC (stereo not given)	i	i	i	i	i
C=CCCC(=O)N(Cc1ccccc1)c1ccccc1C(=O)Nc1cc(OC)ccc1OC	i	nt	nt	nt	i
CC(C)CNc1ncnc2c1sc1nc(N3CCOCC3)c3c(c12)CC(C)(C)OC3	42.0	i	i	i	38.7
CCN(CC)c1nc(N)c2c(N)nc3c(c2c1C#N)CC(c1ccccc1)O3 (stereo not given)	i	i	6.3	i	i
CCCCOCCCNC(=O)C[C@@H]1C(=O)N(Cc2ccc(OC)cc2)C2=CCN(C(=O)OC(C)(C)C)C[C@]21C(=O)OCC	i	nt	nt	nt	i
CN1CCC(=C2c3ccccc3C(O)c3ccccc32)CC1 (stereo not given)	i	i	i	i	i
C[C@@H]1COc2cc(Br)ccc2S(=O)(=O)N1Cc1cn(Cc2ccc(F)cc2)nn1	i	nt	nt	nt	i
C[C@@H](O)CC#Cc1ccc2oc(=O)c(-n3cc(-c4ccsc4)nn3)cc2c1	i	i	i	i	i
COc1ccc(CN=C(C#N)C2=C(O)c3ccccc3C2=O)cc1	i	i	i	i	i
COc1ccc(-n2c(SCC(=O)Nc3ccc(NC(C)=O)cc3)nc3c([nH]c4ccccc43)c2=O)cc1OC	i	i	i	i	i
Cc1ccc(-c2nc(C3CCCN(S(=O)(=O)c4ccc(C)c(C)c4)C3)no2)cc1 (stereo not given)	i	nt	nt	nt	i
